The structures appear in SMILES notation. Where a name gives a salt, the structure may show the parent alone.

Common to all, as to conditions: treatment time: 24 h
The test system of experiment [1] is A549-ACTB-RAB5A. Description: lowest phenotypically active concentration; higher = less potent. The essentials: (§1)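 Two criteria together defined phenotypic activity: deviation and reproducibility. Deviation meant ≥3 of 4 wells beyond the 95th percentile of Euclidean distances in solvent control wells, and reproducibility meant a median replicate Pearson correlation above the 95th percentile of non-replicates. Wells had been treated for 24 h at 0.3, 1, 3 or 9 µM in fifteen gene-edited A549, HepG2 and WPMY1 reporter lines before live imaging.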

Experiment [2] relates to A549-CANX-COX4. Described as above. The essentials: as §1
The subject of experiment [3] is A549-GM130-SQSTM1. Described as above. The essentials: as §1
Experiment [4] has as its system HepG2-TP53BP1-CLTA. The experiment is described as above. In short, it runs like this:
as §1

Experiment [5] relates to HepG2-TUBA1B-RELA. The experiment is described as above. In short, it runs like this:
as §1

The subject of experiment [6] is A549-ACTB-RAB5A. Description: phenotypically active (imaging signature differs from DMSO and reproducible) at any of 0.3-9 uM (binary (1 = active, 0 = inactive)); higher = active. In short, it runs like this:
as §1

Experiment [7] concerns A549-CANX-COX4. The experiment is described as above. In short, it runs like this: as §1
Experiment [8] has as its system A549-GM130-SQSTM1. The description is as above. In short, it runs like this:
as §1

A further experiment relates to A549-TP53BP1-CLTA. Described as above. In short, it runs like this:
as §1

The test system of the next experiment is A549-TUBA1B-RELA. The description is as above. In short, it runs like this:
as §1

The subject of another experiment is HepG2-ACTB-RAB5A. Described as above. The essentials: as §1
The next experiment deals with HepG2-CANX-COX4. The experiment is described as above. The essentials:
as §1

The test system of the next experiment is HepG2-GM130-SQSTM1. The description is as above. The essentials: as §1
Experiment [9] deals with HepG2-TP53BP1-CLTA. Described as above. The essentials:
as §1

Experiment [10] concerns HepG2-TUBA1B-RELA. The description is as above. In short, it runs like this:
as §1

Another experiment concerns WPMY1-ACTB-RAB5A. Described as above. The essentials:
as §1

The test system of another experiment is WPMY1-CANX-COX4. The description is as above. In short, it runs like this:
as §1

Another experiment concerns WPMY1-GM130-SQSTM1. The description is as above. In short, it runs like this: as §1
The next experiment deals with WPMY1-TP53BP1-CLTA. The experiment is described as above. In short, it runs like this:
as §1

The subject of another experiment is WPMY1-TUBA1B-RELA. The experiment is described as above. In short, it runs like this:
as §1

`CNc1nc(-c2ccc3c(N)n[nH]c3c2)cc(N2C[C@@H](C(=O)NC3CCCCC3)CC[C@H]2C)n1`: the “lowest phenotypically active concentration” value in the experiment on A549-ACTB-RAB5A [1] was found to be 1 µM; with A549-CANX-COX4 [2], 3 µM; in the experiment with A549-GM130-SQSTM1 [3], 1 µM; with HepG2-TP53BP1-CLTA [4], 3 µM; in the experiment on HepG2-TUBA1B-RELA [5], 9 µM. Further, the phenotypically active with A549-ACTB-RAB5A [6] was 1 (active); in the experiment with A549-CANX-COX4 [7] it was 1 (active); with A549-GM130-SQSTM1 [8], 1 (active); in the experiment on A549-TP53BP1-CLTA, 1 (active); with A549-TUBA1B-RELA it was 1 (active); in the experiment with HepG2-ACTB-RAB5A, 0 (inactive). In addition, the phenotypically active in the experiment with HepG2-CANX-COX4, in the experiment with HepG2-GM130-SQSTM1, in the experiment on HepG2-TP53BP1-CLTA [9], in the experiment on HepG2-TUBA1B-RELA [10], with WPMY1-ACTB-RAB5A and in the experiment on WPMY1-CANX-COX4 was 1 (active) in each case. Also, the phenotypically active in the experiment on WPMY1-GM130-SQSTM1, in the experiment on WPMY1-TP53BP1-CLTA and with WPMY1-TUBA1B-RELA was 1 (active) in each case.
With `Cc1ccc(-n2nc(C(C)(C)C)cc2NC(=O)Nc2ccc(OCCN3CCOCC3)c3ccccc23)cc1`, the “lowest phenotypically active concentration” value in the experiment with A549-ACTB-RAB5A [1] was 3 µM; in the experiment with A549-CANX-COX4 [2], 9 µM; in the experiment with A549-GM130-SQSTM1 [3], 3 µM; in the experiment on HepG2-TP53BP1-CLTA [4], 3 µM; in the experiment on HepG2-TUBA1B-RELA [5], at most 0.3 µM. For the same molecule, the phenotypically active in the experiment with A549-ACTB-RAB5A [6], with A549-CANX-COX4 [7], in the experiment on A549-GM130-SQSTM1 [8], in the experiment with A549-TP53BP1-CLTA, in the experiment on A549-TUBA1B-RELA and with HepG2-ACTB-RAB5A was 1 (active) each time. The phenotypically active in the experiment on HepG2-CANX-COX4, in the experiment with HepG2-GM130-SQSTM1, in the experiment on HepG2-TP53BP1-CLTA [9], in the experiment on HepG2-TUBA1B-RELA [10], in the experiment on WPMY1-ACTB-RAB5A and in the experiment on WPMY1-CANX-COX4 was 1 (active) in each case. In addition, the phenotypically active with WPMY1-GM130-SQSTM1, in the experiment on WPMY1-TP53BP1-CLTA and with WPMY1-TUBA1B-RELA was 1 (active) each time.
Take `Nc1nc(S)c2[nH]cnc2n1` [thioguanine]: the “lowest phenotypically active concentration” value with A549-ACTB-RAB5A [1] amounted to 3 µM; with A549-CANX-COX4 [2] it was 9 µM; with A549-GM130-SQSTM1 [3], 9 µM; in the experiment with HepG2-TP53BP1-CLTA [4] it was 1 µM; in the experiment on HepG2-TUBA1B-RELA [5] it was 1 µM. The phenotypically active in the experiment with A549-ACTB-RAB5A [6], with A549-CANX-COX4 [7], in the experiment with A549-GM130-SQSTM1 [8], with A549-TP53BP1-CLTA, in the experiment on A549-TUBA1B-RELA and in the experiment on HepG2-ACTB-RAB5A was 1 (active) throughout. Besides, the phenotypically active in the experiment with HepG2-CANX-COX4, with HepG2-GM130-SQSTM1, in the experiment on HepG2-TP53BP1-CLTA [9], in the experiment on HepG2-TUBA1B-RELA [10], in the experiment with WPMY1-ACTB-RAB5A and in the experiment with WPMY1-CANX-COX4 was 1 (active) each time. Besides, the phenotypically active with WPMY1-GM130-SQSTM1, in the experiment on WPMY1-TP53BP1-CLTA and with WPMY1-TUBA1B-RELA was 1 (active) in each case.
On to `CC(C)(C)c1cc(NC(=O)Nc2ccc(-c3cn4c(n3)sc3cc(OCCN5CCOCC5)ccc34)cc2)no1` [quizartinib], for which the “lowest phenotypically active concentration” value was 3 µM in the experiment on A549-ACTB-RAB5A [1], 3 µM in the experiment on A549-CANX-COX4 [2], 1 µM with A549-GM130-SQSTM1 [3] and 3 µM in the experiment on HepG2-TUBA1B-RELA [5]. Further, the phenotypically active in the experiment on A549-ACTB-RAB5A [6], with A549-CANX-COX4 [7], with A549-GM130-SQSTM1 [8], in the experiment on A549-TP53BP1-CLTA, with A549-TUBA1B-RELA and in the experiment with HepG2-ACTB-RAB5A was 1 (active) in each case. In addition, the phenotypically active in the experiment with HepG2-CANX-COX4 was 0 (inactive); in the experiment with HepG2-GM130-SQSTM1, 1 (active); in the experiment with HepG2-TP53BP1-CLTA [9] it was 0 (inactive); in the experiment with HepG2-TUBA1B-RELA [10], 1 (active); with WPMY1-ACTB-RAB5A it was 1 (active); in the experiment with WPMY1-CANX-COX4, 1 (active). Also, the phenotypically active in the experiment on WPMY1-GM130-SQSTM1, with WPMY1-TP53BP1-CLTA and with WPMY1-TUBA1B-RELA was 1 (active) throughout.
In the case of `COc1cc(C(=O)NC2CCN(C)CC2)c(F)cc1Nc1ncc2c(n1)N(C1CCCC1)CC(F)(F)C(=O)N2C` [TAK 960 hydrochloride], the “lowest phenotypically active concentration” value with A549-ACTB-RAB5A [1], in the experiment on A549-CANX-COX4 [2], in the experiment with A549-GM130-SQSTM1 [3], with HepG2-TP53BP1-CLTA [4] and with HepG2-TUBA1B-RELA [5] was at most 0.3 µM throughout. Besides, the phenotypically active in the experiment with A549-ACTB-RAB5A [6], with A549-CANX-COX4 [7], in the experiment on A549-GM130-SQSTM1 [8], in the experiment on A549-TP53BP1-CLTA, in the experiment with A549-TUBA1B-RELA and in the experiment with HepG2-ACTB-RAB5A was 1 (active) each time. Further, the phenotypically active with HepG2-CANX-COX4, in the experiment with HepG2-GM130-SQSTM1, with HepG2-TP53BP1-CLTA [9], in the experiment on HepG2-TUBA1B-RELA [10], in the experiment on WPMY1-ACTB-RAB5A and with WPMY1-CANX-COX4 was 1 (active) each time. Moreover, the phenotypically active with WPMY1-GM130-SQSTM1, with WPMY1-TP53BP1-CLTA and in the experiment on WPMY1-TUBA1B-RELA was 1 (active) each time.
With `CCCCNNC(=O)c1ccc(Br)cc1`, the “lowest phenotypically active concentration” value with A549-ACTB-RAB5A [1] was found to be 1 µM; with A549-CANX-COX4 [2], 3 µM; in the experiment on A549-GM130-SQSTM1 [3], 3 µM; in the experiment with HepG2-TP53BP1-CLTA [4] it was 1 µM; in the experiment on HepG2-TUBA1B-RELA [5] it was 9 µM. The phenotypically active in the experiment with A549-ACTB-RAB5A [6], in the experiment with A549-CANX-COX4 [7], in the experiment on A549-GM130-SQSTM1 [8], in the experiment with A549-TP53BP1-CLTA, with A549-TUBA1B-RELA and in the experiment on HepG2-ACTB-RAB5A was 1 (active) each time. Moreover, the phenotypically active was 1 (active) in the experiment on HepG2-CANX-COX4; 1 (active) with HepG2-GM130-SQSTM1; 1 (active) with HepG2-TP53BP1-CLTA [9]; 1 (active) in the experiment on HepG2-TUBA1B-RELA [10]; 0 (inactive) in the experiment with WPMY1-ACTB-RAB5A; 1 (active) with WPMY1-CANX-COX4. Moreover, the phenotypically active in the experiment on WPMY1-GM130-SQSTM1, in the experiment on WPMY1-TP53BP1-CLTA and with WPMY1-TUBA1B-RELA was 1 (active) in each case.

The values above are taken from the supplement of paper PMC7411054.
